Assays:
Assay in all cases: DAPPL (digital affinity profiling via proximity ligation, sequencing); 10 mM Tris-HCl pH 7.5, 50 mM NaCl, 1 mM DTT, 4% glycerol, room temperature, 30 min; GST-TFs on glutathione beads, 16-mer random dsDNA library, 0.1% formaldehyde crosslink after washing; high values mean tight binding
Details in all cases: protein: recombinant; tags: N-terminal GST; dsDNA, one strand shown
ELK1 = target: T1, ELK1 (Homo sapiens, UniProt P19419 1-428)
T1 sequence: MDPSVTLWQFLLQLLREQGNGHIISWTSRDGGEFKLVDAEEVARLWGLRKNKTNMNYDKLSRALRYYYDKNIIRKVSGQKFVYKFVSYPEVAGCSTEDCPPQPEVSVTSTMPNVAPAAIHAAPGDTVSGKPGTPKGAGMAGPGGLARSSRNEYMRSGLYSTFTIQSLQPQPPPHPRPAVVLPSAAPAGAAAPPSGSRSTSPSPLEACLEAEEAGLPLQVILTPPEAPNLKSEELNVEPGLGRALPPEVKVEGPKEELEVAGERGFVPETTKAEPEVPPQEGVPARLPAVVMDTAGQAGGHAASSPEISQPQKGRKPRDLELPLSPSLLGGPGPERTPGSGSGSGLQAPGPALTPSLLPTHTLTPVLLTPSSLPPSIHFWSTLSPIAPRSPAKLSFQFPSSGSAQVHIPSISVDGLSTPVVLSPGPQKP
Summary of the method: (§1)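 GST fusions of human transcription factors were expressed in yeast and captured with glutathione beads. Once given DNA barcodes and pooled alongside a tag-only sample, they were incubated for 30 min at room temperature with 200 nmole of a random double-stranded 16-mer DNA library in Tris/NaCl/DTT/glycerol buffer, then washed, crosslinked (0.1% formaldehyde), proximity-ligated, PCR-amplified and sequenced on an Illumina NextSeq500. The binding signal of each hexamer is its read frequency for a factor divided by its frequency for the tag-only sample.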

GABPA = target: T2, GABPA (Homo sapiens, UniProt Q06546 1-454)
T2 sequence: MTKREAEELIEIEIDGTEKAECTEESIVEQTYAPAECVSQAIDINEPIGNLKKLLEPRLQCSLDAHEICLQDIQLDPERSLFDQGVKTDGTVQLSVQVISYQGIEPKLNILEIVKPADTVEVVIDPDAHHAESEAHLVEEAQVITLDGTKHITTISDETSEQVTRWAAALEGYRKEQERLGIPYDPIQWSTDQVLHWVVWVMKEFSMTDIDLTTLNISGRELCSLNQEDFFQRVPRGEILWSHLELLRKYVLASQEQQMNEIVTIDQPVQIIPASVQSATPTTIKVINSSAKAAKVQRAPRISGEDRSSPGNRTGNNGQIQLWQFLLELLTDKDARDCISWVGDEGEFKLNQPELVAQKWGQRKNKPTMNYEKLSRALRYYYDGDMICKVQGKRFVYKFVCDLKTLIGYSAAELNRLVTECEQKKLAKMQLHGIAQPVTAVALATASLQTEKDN
Summary of the method: as §1

ERG = target: T3, ERG (Homo sapiens, UniProt P11308 1-479)
T3 sequence: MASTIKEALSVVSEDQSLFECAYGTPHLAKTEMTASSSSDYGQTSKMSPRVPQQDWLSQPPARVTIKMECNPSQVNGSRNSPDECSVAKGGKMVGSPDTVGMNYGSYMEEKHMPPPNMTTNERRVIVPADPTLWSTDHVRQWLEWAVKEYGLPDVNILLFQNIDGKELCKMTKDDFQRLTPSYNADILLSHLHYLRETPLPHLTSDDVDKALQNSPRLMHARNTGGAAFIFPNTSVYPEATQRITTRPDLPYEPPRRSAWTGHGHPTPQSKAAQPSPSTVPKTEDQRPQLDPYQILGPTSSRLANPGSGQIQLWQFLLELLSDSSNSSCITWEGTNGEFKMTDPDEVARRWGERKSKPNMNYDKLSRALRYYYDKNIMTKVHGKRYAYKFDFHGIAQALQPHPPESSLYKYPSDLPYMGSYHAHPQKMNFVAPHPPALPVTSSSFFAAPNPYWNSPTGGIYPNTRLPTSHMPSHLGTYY
Summary of the method: as §1

ELF1 = ELF1 (Homo sapiens, UniProt P32519 1-619)
Summary of the method: as §1

EHF = target: T4, EHF (Homo sapiens, UniProt Q9NZC4 1-300)
T4 sequence: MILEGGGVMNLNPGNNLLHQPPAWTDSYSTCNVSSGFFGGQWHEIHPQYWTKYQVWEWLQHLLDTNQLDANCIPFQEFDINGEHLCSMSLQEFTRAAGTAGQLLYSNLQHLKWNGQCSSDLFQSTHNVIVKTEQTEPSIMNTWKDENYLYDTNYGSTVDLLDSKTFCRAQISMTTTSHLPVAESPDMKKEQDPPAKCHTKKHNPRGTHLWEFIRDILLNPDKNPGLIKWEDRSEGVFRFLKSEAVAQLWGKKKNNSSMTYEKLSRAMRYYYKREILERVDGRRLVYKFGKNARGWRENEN
Summary of the method: as §1

SPIB = SPIB (Homo sapiens, UniProt Q01892 1-262)
Summary of the method: as §1

ELK3 = target: T5, ELK3 (Homo sapiens, UniProt P41970 1-407)
T5 sequence: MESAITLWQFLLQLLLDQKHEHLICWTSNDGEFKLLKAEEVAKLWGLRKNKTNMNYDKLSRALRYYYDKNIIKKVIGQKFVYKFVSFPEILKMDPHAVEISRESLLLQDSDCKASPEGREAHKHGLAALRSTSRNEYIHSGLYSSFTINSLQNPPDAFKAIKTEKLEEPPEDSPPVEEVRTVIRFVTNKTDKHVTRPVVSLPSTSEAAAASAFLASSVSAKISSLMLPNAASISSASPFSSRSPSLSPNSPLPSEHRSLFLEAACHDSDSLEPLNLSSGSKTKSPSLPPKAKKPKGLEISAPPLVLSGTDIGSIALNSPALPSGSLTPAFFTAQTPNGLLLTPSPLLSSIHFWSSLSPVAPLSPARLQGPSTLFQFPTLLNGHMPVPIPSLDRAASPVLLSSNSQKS
Summary of the method: as §1

SPIC = target: T6, SPIC (Homo sapiens, UniProt Q8N5J4 1-248)
T6 sequence: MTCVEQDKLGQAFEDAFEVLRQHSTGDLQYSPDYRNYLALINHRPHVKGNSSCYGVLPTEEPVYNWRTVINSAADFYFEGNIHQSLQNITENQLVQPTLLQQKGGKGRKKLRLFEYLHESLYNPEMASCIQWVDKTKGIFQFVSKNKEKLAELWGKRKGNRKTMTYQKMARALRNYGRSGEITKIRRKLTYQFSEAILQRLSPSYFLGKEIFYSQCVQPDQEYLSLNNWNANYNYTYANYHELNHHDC
Summary of the method: as §1

ELF4 = ELF4 (Homo sapiens, UniProt Q99607 1-663)
Summary of the method: as §1

ELK4 = target: T7, ELK4 (Homo sapiens, UniProt P28324-2 1-405)
T7 sequence: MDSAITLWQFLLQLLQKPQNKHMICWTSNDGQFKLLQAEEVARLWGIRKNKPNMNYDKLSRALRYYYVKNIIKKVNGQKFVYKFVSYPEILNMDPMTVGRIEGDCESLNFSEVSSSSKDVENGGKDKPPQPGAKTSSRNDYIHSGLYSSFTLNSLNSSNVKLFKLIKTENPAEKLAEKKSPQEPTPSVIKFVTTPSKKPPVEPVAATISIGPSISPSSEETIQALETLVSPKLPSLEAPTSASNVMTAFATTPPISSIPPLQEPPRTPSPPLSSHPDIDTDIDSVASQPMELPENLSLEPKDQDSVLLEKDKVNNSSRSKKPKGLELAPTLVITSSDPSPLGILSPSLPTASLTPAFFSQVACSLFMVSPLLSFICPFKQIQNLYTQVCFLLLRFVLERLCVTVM
Summary of the method: as §1

ETV1 = ETV1 (Homo sapiens, UniProt P50549 1-477)
Summary of the method: as §1

ERF = target: T8, ERF (Homo sapiens, UniProt P50548 1-548)
T8 sequence: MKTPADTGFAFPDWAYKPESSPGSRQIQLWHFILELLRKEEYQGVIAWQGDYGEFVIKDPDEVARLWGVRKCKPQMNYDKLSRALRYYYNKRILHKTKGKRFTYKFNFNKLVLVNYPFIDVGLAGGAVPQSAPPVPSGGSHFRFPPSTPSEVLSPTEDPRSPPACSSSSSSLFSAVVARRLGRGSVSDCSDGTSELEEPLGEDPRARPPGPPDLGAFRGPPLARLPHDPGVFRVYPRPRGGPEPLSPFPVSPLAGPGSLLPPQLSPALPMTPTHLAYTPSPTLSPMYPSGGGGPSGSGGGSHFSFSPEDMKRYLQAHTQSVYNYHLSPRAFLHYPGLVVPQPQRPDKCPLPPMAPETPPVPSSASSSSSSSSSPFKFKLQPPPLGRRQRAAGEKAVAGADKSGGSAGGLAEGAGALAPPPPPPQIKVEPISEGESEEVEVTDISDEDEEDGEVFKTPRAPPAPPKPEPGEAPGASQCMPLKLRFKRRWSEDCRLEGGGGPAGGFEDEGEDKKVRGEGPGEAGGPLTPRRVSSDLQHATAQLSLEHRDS
Summary of the method: as §1

ETV3L = target: T9, ETV3L (Homo sapiens, UniProt Q6ZN32 1-361)
T9 sequence: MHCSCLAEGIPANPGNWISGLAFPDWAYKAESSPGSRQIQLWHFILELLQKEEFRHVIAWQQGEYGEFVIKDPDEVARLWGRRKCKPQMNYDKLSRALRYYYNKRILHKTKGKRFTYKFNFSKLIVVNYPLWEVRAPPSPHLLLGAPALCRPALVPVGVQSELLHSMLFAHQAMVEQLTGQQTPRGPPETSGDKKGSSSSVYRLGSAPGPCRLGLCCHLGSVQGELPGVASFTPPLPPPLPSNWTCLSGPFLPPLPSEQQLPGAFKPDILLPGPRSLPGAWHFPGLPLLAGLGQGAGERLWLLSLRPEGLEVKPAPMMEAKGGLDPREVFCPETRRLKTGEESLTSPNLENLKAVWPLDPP
Summary of the method: as §1

ETS2 = target: T10, ETS2 (Homo sapiens, UniProt P15036 1-469)
T10 sequence: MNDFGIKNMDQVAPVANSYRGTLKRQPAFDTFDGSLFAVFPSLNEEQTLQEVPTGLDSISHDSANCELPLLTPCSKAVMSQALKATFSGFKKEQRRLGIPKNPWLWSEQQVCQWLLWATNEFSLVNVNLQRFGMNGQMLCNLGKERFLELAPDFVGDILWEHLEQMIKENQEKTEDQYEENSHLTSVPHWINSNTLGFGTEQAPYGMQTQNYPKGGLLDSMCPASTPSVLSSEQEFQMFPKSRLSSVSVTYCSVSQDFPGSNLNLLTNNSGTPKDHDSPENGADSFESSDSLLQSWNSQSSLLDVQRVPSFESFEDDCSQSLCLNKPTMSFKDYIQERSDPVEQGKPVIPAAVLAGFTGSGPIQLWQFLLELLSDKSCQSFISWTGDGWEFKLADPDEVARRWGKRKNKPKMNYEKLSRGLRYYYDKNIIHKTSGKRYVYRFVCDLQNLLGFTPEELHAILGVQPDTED
Summary of the method: as §1

SPDEF = target: T11, SPDEF (Homo sapiens, UniProt O95238 1-335)
T11 sequence: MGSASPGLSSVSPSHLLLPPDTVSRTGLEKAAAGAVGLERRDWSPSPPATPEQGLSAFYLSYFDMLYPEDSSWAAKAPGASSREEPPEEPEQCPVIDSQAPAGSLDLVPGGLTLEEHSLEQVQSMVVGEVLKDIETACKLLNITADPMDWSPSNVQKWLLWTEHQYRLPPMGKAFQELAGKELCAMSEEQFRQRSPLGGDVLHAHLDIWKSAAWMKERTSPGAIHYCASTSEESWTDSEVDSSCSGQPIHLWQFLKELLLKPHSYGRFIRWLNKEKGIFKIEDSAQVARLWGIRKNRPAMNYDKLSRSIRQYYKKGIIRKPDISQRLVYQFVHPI
Summary of the method: as §1

ETV7 = target: T12, ETV7 (Homo sapiens, UniProt Q9Y603 1-341)
T12 sequence: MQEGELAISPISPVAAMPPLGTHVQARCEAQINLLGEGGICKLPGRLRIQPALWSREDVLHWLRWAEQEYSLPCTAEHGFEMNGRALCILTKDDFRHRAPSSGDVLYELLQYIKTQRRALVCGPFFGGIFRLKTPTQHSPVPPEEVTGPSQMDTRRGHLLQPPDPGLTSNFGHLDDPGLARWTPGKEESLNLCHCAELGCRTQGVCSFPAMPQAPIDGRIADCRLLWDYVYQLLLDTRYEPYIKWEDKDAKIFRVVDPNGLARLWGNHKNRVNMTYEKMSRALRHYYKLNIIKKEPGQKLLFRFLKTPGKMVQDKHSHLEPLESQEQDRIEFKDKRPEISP
Summary of the method: as §1

ETV6 = ETV6 (Homo sapiens, UniProt P41212 1-452)
Summary of the method: as §1

Chain of ETV6 (P41212 whole entry): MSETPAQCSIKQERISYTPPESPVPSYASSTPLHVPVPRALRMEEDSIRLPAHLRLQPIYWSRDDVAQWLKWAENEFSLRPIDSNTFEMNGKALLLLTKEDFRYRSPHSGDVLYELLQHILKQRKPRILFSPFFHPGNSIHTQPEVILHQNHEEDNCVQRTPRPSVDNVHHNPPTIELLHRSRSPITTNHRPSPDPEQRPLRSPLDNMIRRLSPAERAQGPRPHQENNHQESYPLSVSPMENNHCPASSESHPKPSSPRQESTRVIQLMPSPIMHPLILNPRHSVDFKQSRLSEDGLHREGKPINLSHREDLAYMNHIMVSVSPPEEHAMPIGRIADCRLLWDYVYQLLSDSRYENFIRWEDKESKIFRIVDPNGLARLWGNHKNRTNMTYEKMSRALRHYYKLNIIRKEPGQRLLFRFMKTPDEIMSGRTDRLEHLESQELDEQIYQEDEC
Chain of ETV1 (P50549 whole entry): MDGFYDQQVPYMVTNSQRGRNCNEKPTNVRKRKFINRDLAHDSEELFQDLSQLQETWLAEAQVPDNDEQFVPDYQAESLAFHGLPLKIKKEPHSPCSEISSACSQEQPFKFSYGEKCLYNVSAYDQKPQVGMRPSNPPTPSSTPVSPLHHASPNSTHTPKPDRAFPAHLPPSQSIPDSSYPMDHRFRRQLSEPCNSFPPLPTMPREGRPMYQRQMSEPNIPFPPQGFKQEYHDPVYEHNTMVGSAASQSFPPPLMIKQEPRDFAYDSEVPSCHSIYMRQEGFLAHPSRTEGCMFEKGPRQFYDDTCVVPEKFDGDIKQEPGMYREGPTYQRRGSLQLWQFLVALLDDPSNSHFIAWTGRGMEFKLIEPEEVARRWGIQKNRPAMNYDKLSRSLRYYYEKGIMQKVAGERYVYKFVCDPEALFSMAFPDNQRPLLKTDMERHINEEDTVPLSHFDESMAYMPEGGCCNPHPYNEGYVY
Chain of ELF4 (Q99607 whole entry): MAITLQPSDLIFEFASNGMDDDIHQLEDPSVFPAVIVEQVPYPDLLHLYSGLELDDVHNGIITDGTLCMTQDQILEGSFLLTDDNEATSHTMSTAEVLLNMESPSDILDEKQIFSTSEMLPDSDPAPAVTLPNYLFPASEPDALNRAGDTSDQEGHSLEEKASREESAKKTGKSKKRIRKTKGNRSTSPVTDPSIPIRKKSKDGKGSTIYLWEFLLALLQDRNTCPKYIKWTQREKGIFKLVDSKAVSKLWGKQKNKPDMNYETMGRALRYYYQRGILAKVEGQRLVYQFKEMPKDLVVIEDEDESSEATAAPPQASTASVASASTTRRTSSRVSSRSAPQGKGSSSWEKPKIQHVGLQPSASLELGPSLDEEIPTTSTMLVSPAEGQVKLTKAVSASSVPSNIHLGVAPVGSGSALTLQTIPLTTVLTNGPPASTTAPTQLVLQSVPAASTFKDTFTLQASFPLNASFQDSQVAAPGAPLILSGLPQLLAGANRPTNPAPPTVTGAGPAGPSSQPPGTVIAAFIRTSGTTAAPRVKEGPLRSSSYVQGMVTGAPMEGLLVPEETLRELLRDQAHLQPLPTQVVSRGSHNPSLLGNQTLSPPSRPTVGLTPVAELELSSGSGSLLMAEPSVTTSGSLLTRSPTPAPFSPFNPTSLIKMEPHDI
Chain of ELF1 (P32519 whole entry): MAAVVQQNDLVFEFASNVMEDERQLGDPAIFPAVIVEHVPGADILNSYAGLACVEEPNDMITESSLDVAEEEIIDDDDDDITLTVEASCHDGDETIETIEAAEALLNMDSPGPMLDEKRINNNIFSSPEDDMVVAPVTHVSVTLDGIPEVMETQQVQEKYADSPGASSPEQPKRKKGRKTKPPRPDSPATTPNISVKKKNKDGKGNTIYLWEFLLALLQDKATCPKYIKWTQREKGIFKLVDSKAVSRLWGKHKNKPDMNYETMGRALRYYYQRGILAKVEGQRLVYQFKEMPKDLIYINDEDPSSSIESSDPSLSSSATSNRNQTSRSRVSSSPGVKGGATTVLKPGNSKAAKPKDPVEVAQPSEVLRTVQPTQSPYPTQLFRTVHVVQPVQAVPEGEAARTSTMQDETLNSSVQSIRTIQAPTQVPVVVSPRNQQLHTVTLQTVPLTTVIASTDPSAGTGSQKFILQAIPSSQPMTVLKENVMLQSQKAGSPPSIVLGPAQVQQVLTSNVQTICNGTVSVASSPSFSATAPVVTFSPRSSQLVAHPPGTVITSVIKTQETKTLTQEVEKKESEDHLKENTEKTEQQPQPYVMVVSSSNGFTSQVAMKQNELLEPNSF
Chain of SPIB (Q01892 whole entry): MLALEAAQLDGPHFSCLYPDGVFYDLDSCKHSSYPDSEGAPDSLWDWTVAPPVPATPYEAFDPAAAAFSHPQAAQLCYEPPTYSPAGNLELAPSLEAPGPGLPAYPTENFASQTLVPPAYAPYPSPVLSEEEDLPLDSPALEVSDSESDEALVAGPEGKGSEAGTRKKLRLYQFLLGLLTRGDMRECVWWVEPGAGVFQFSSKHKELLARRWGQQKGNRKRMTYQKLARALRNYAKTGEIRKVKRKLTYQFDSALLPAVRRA

Q: Which results are given for CGTCTG?
A: binding signal (ELK1): 1.06 fold enrichment (6-mer frequency, TF over GST control); binding signal (GABPA): 1.06 fold enrichment (6-mer frequency, TF over GST control); binding signal (ERG): 1.11 fold enrichment (6-mer frequency, TF over GST control); binding signal (ELF1): 1.11 fold enrichment (6-mer frequency, TF over GST control); binding signal (EHF): 1.07 fold enrichment (6-mer frequency, TF over GST control); binding signal (SPIB): 1.18 fold enrichment (6-mer frequency, TF over GST control); binding signal (ELK3): 1.05 fold enrichment (6-mer frequency, TF over GST control); binding signal (SPIC): 1.17 fold enrichment (6-mer frequency, TF over GST control); binding signal (ELF4): 1.05 fold enrichment (6-mer frequency, TF over GST control); binding signal (ELK4): 1.08 fold enrichment (6-mer frequency, TF over GST control); binding signal (ETV1): 1.12 fold enrichment (6-mer frequency, TF over GST control); binding signal (ERF): 1.11 fold enrichment (6-mer frequency, TF over GST control); binding signal (ETV3L): 1.14 fold enrichment (6-mer frequency, TF over GST control); binding signal (ETS2): 1.08 fold enrichment (6-mer frequency, TF over GST control); binding signal (SPDEF): 1.05 fold enrichment (6-mer frequency, TF over GST control); binding signal (ETV7): 1.02 fold enrichment (6-mer frequency, TF over GST control); binding signal (ETV6): 1.01 fold enrichment (6-mer frequency, TF over GST control)

Source: article PMC7862700, “An all-to-all approach to the identification of sequence-specific readers for epigenetic DNA modifications on cytosine”
